Data published in PubChem BioAssay (NCI).
Several values for one entry are separate records, joined by “and”; a condition that tells them apart may be missing. Equal entries are not always repeated. This is part of a sample that, as a whole, favours compounds with a hit. Of some 83,000 tested, about 20% had one in any assay.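 How to read the values: 0–100, growth inhibition (40 = 60% inhibited); 0, no net growth; -100 to 0, cell death (-40 = 40% of starting cells died; -100 = all dead).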 Activity calls are given as the source filed them. Rule for the calls: active = growth percent below 10; inactive = the rest.

Tests used:
Test in all cases: NCI-60 one-dose screen, 48 h (100 = growth as untreated, 0 = no growth, -100 = all killed)
Details in all cases: 10 µM unless noted
HCT-15 colon = test system: HCT-15 colon
HT29 colon = test system: HT29 colon
SNB-75 CNS = test system: SNB-75 CNS
SNB-19 CNS = test system: SNB-19 CNS
U251 CNS = test system: U251 CNS
PC-3 prostate = test system: PC-3 prostate
SK-MEL-5 melanoma = test system: SK-MEL-5 melanoma
UACC-62 melanoma = test system: UACC-62 melanoma
LOX IMVI melanoma = test system: LOX IMVI melanoma
SK-MEL-28 melanoma = test system: SK-MEL-28 melanoma
SK-MEL-2 melanoma = test system: SK-MEL-2 melanoma
EKVX NSCLC = test system: EKVX NSCLC
SN12C renal = test system: SN12C renal
UO-31 renal = test system: UO-31 renal
TK-10 renal = test system: TK-10 renal
ACHN renal = test system: ACHN renal
CAKI-1 renal = test system: CAKI-1 renal
A498 renal = test system: A498 renal
CCRF-CEM leukemia = test system: CCRF-CEM leukemia
MOLT-4 leukemia = test system: MOLT-4 leukemia

| Compound | growth (HCT-15 colon) | growth (HT29 colon) | growth (SNB-75 CNS) | growth (SNB-19 CNS) | growth (U251 CNS) | growth (PC-3 prostate) | growth (SK-MEL-5 melanoma) | growth (UACC-62 melanoma) | growth (LOX IMVI melanoma) | growth (SK-MEL-28 melanoma) | growth (SK-MEL-2 melanoma) | growth (EKVX NSCLC) | growth (SN12C renal) | growth (UO-31 renal) | growth (TK-10 renal) | growth (ACHN renal) | growth (CAKI-1 renal) | growth (A498 renal) | growth (CCRF-CEM leukemia) | growth (MOLT-4 leukemia) |
| --- | --- | --- | --- | --- | --- | --- | --- | --- | --- | --- | --- | --- | --- | --- | --- | --- | --- | --- | --- | --- |
| Cn1cc(-c2cc3nc(-c4c[nH]c5ccccc45)cc(N)n3n2)c2ccccc21 | -73% (active) | -65.3% (active) | 91.6% (inactive) | 18.6% (inactive) | -91.1% (active) | -69.7% (active) | 8.15% (active) | -88.5% (active) | -77.8% (active) | -97.8% (active) | -65.5% (active) | 55.1% (inactive) | -78.5% (active) | -61.2% (active) | 8.91% (active) | -73.9% (active) | 29.7% (inactive) | 130% (inactive) | -38.1% (active) | -19.4% (active) |
| Fc1ccc(N2CC(Cn3c(C(F)(F)F)cc4c(Cl)ncnc43)C2)c(F)c1 | -76.5% (active) | -59.4% (active) | 24.6% (inactive) | -39.1% (active) | -26.6% (active) | 0.119% (active) | 88.9% (inactive) | 6.55% (active) | -93.6% (active) | -89.8% (active) | -78.1% (active) | 72.4% (inactive) | -29.1% (active) | -92% (active) | 104% (inactive) | 41.8% (inactive) | 71.7% (inactive) | 130% (inactive) | -38.5% (active) | -61.3% (active) |
| O=C1/C(=C/c2cnc(-c3ccccc3)s2)SC(=S)N1Cc1ccc2c(c1)OCO2 | 81.2% (inactive) | 111% (inactive) | -30.1% (active) | 16.7% (inactive) | 42% (inactive) | 97.9% (inactive) | 96.9% (inactive) | 61.5% (inactive) | 66.6% (inactive) | 103% (inactive) | 72.7% (inactive) | 79.3% (inactive) | 72.9% (inactive) | 86.5% (inactive) | 78.4% (inactive) | 42.1% (inactive) | 37.3% (inactive) | 45.2% (inactive) | 87.2% (inactive) | 99.2% (inactive) |
| O=C(NNC(=S)NCCc1ccccc1)c1ccc(OCc2nc3ccc(Cl)cc3[nH]2)cc1 | 66.9% (inactive) | 100% (inactive) | 128% (inactive) | 75.6% (inactive) | 88.2% (inactive) | 67.1% (inactive) | 41.6% (inactive) | 63.3% (inactive) | 80.4% (inactive) | 101% (inactive) | 71.6% (inactive) | 66.1% (inactive) | 73.1% (inactive) | 54.1% (inactive) | 83.8% (inactive) | 81.1% (inactive) | 79.9% (inactive) | 166% (inactive) | 58.9% (inactive) | 39.7% (inactive) |
| Cc1nn(-c2ccccc2)c2ncn(CC(=O)N/N=C/c3ccccc3O)c(=O)c12 | 20.8% (inactive) | 28.2% (inactive) | 76.1% (inactive) | 57.1% (inactive) | 40.2% (inactive) | 43.3% (inactive) | 28.9% (inactive) | 34.3% (inactive) | 10.4% (inactive) | 66.9% (inactive) | 55% (inactive) | 13.3% (inactive) | 47.4% (inactive) | 22.6% (inactive) | 63.4% (inactive) | 21.4% (inactive) | 39.1% (inactive) | 87.2% (inactive) | 23.9% (inactive) | 9.42% (active) |
| O=C(N/N=C/c1occc1Br)c1[nH]c2ccc(Br)cc2c1-c1ccccc1 | -78% (active) | -68.7% (active) | -78.2% (active) | -97.1% (active) | -82.6% (active) | -51.3% (active) | -97.6% (active) | -95% (active) | -100% (active) | -96.5% (active) | -88.8% (active) | -94.1% (active) | -83.8% (active) | -87.1% (active) | -76.5% (active) | -100% (active) | -91.5% (active) | -89.6% (active) | 4.68% (active) | -15.2% (active) |
| Cn1cc(-c2cc3nc(-c4cn(C)c5ncc(Br)cc45)cc(N)n3n2)c2cc(F)ccc21 | 8.7% (active) | -28.5% (active) | 24.9% (inactive) | 58.3% (inactive) | -26.1% (active) | 19.2% (inactive) | 40.4% (inactive) | -7.29% (active) | -69.7% (active) | 22.6% (inactive) | 88.8% (inactive) | 49% (inactive) | 26.4% (inactive) | 20.3% (inactive) | 16% (inactive) | -7.44% (active) | -3.51% (active) | 125% (inactive) | 5.26% (active) | 17.4% (inactive) |
| O=C(Nc1nc2ccc([N+](=O)[O-])cc2s1)Nc1ccccc1F | 13.9% (inactive) | 5.55% (active) | 18.8% (inactive) | 10.2% (inactive) | 6.8% (active) | 13.9% (inactive) | -51.6% (active) | 22.4% (inactive) | 10.5% (inactive) | 22% (inactive) | 6.45% (active) | 5.56% (active) | 2.55% (active) | 6.12% (active) | 17.9% (inactive) | 1.6% (active) | -8.16% (active) | -18.3% (active) | 15.5% (inactive) | 15.7% (inactive) |
| O=C(c1ccc(O)cc1)C1[C@H](c2ccc(Cl)cc2)[C@@H](c2ccccc2)NC12C(=O)Nc1ccccc12 (stereo not given in full) | -70.8% (active) | -66.3% (active) | 43.5% (inactive) | 13.2% (inactive) | -0.272% (active) | 1.61% (active) | -92.9% (active) | -22.4% (active) | -100% (active) | 17.9% (inactive) | -72.3% (active) | 8.32% (active) | -83.8% (active) | 3.54% (active) | 11.8% (inactive) | 3.11% (active) | 3.82% (active) | -2.62% (active) | -7.04% (active) | -34.3% (active) |
| CCCN(CCC)S(=O)(=O)c1ccc(C(=O)O)cc1.CCCN(CCC)S(=O)(=O)c1ccc(C(=O)O)cc1.[Cl][Pt+2][Cl].[NH2-].[NH2-] | 87.8% (inactive) | 42% (inactive) | 1.96% (active) | 26.7% (inactive) | -27.5% (active) | 39.7% (inactive) | -91.2% (active) | -90.2% (active) | -9.75% (active) | 1.28% (active) | -31.6% (active) | 44.8% (inactive) | 12.4% (inactive) | 98.4% (inactive) | 109% (inactive) | 13.4% (inactive) | 32.4% (inactive) | 91.5% (inactive) | 50.4% (inactive) | -2.08% (active) |
| CCCCNc1ccc2c3c(cccc13)C(=O)N(c1cccc(-c3nn(-c4ccccc4)cc3-c3nc4ccccc4s3)c1)C2=O | 108% (inactive) | 114% (inactive) | 92.8% (inactive) | 106% (inactive) | 110% (inactive) | 87.7% (inactive) | 96.3% (inactive) | 88.3% (inactive) | 94.4% (inactive) | 101% (inactive) | 98.1% (inactive) | 96.4% (inactive) | 101% (inactive) | 70.4% (inactive) | 110% (inactive) | 96.3% (inactive) | 82.2% (inactive) | 131% (inactive) | 105% (inactive) | 113% (inactive) |
| CC(=O)Nc1ccc(S(=O)(=O)Nc2ccc(-c3ccc4c(c3)NC(=O)/C4=C\c3ccc[nH]3)cc2)cc1 | 98.3% (inactive) | 118% (inactive) | 108% (inactive) | 73% (inactive) | 89.2% (inactive) | 91.4% (inactive) | 92.6% (inactive) | 68.7% (inactive) | 85.2% (inactive) | 83.6% (inactive) | 93.8% (inactive) | 55.6% (inactive) | 100% (inactive) | 73.1% (inactive) | 69.3% (inactive) | 75.5% (inactive) | 76.7% (inactive) | 139% (inactive) | 80.2% (inactive) | 71.6% (inactive) |
| O=C(c1ccc(O)cc1)C1[C@H](c2ccc(Cl)cc2)[C@@H](c2ccccc2)NC12C(=O)Nc1ccc(Br)cc12 (stereo not given in full) | -67% (active) | -68.1% (active) | -13% (active) | -2.97% (active) | -62% (active) | -16% (active) | -93.3% (active) | -40% (active) | -100% (active) | -5.57% (active) | -76.1% (active) | -5.33% (active) | -92.6% (active) | -25.7% (active) | 1.72% (active) | 0.788% (active) | 3.93% (active) | -15.5% (active) | -11.1% (active) | -34.2% (active) |
| O=C(N/N=C/c1c[nH]c2ccccc12)Nc1ccccc1Cl | 7.73% (active) | -24.2% (active) | 5.18% (active) | 32.8% (inactive) | 13.7% (inactive) | 26.5% (inactive) | -38.6% (active) | 11.4% (inactive) | -45.1% (active) | 39.7% (inactive) | 13.9% (inactive) | 2.29% (active) | 0.991% (active) | 23.2% (inactive) | 34.2% (inactive) | 10.7% (inactive) | 16.1% (inactive) | -8.24% (active) | 9.84% (active) | 5.56% (active) |
| O=C(CCl)Nc1ccc(C(=O)/C=C/c2cc3ccccc3nc2Cl)cc1 | -85.4% (active) and 19.7% (inactive) | 2.8% (active) and 65% (inactive) | 51.2% (inactive) and 68% (inactive) | -80% (active) and 46.6% (inactive) | -83.8% (active) and 39.7% (inactive) | 11.1% (inactive) and 56.4% (inactive) | -78.4% (active) and 62.4% (inactive) | -33.3% (active) and 12.9% (inactive) | -97.9% (active) and 3.63% (active) | -69.5% (active) and 46.2% (inactive) | -3.09% (active) and 60% (inactive) | -5.66% (active) and 36.7% (inactive) | -74.1% (active) and 39.4% (inactive) | -98.1% (active) and 1.88% (active) | 49.1% (inactive) and 74.8% (inactive) | -99.2% (active) and 9.77% (active) | -43.5% (active) and 11.1% (inactive) | 116% (inactive) and 193% (inactive) | -23.1% (active) and 5.66% (active) | -46% (active) and 18.3% (inactive) |
